Data published in PubChem BioAssay (NCATS).
Records with an inconclusive call do not appear. Calls of active or inactive are those of the source. Calls follow the shape of the dose curve; as a rule, active = well fitted curve in the direction sought with a large enough effect; inconclusive = small, poorly fitted or top-dose-only effect, or another doubt; inactive = no such curve, though single readings can be large; an effect the other way counts as inactive or inconclusive.

How the values were obtained:
[1] = molecular target: Cellular tumor antigen p53 (Homo sapiens) (UniProt P04637); experiment: Primary qHTS for small molecule compounds that upregulate eGFP-tagged delta133p53alpha (in N-terminal) cells. (AID 2060322); details: NCI-H358 eGFP-delta133p53alpha fluorescence, 24 h; activation: stronger effect = higher value;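 also: series mostly up to about 56 µM; 0% = DMSO vehicle and 100% = reference activator; nearly all actives have a fitted effect of over 75% in size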
Cellular tumor antigen p53 (Homo sapiens), sequence (P04637 whole entry, looked up): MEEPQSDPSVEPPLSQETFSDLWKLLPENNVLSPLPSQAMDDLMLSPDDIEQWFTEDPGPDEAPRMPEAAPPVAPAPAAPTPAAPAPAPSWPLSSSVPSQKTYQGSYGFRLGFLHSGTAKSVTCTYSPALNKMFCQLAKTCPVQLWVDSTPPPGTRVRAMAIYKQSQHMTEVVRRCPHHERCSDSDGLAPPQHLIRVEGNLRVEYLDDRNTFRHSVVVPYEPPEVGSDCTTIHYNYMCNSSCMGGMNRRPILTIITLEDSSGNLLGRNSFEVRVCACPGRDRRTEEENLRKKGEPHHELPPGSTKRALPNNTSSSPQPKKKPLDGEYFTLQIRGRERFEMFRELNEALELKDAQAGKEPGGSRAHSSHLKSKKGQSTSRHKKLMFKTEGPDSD
Method in brief: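 NCI-H358 cells pre-induced 24 h with 10 ng/ml doxycycline to express N-terminal eGFP-delta133p53alpha, then dosed 24 h at 37C without doxycycline; fixed, Hoechst-stained, GFP intensity by laser scanning cytometry, normalized to DMSO (0%) and 57.5 uM 5-azacytidine (100%).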

[2] = molecular target: Aldehyde dehydrogenase, mitochondrial (Homo sapiens) (UniProt P05091); experiment: qHTS for Inhibitors of the Aldehyde Dehydrogenase Family (ALDH2) Primary screen (AID 2061308);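 also: plate controls were vehicle for no effect and reference inhibitor for full effect; nearly all actives have a fitted effect of over 55% in size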
[3] = molecular target: Retinaldehyde dehydrogenase 3 (Homo sapiens) (UniProt P47895); experiment: qHTS for Inhibitors of the Aldehyde Dehydrogenase Family (ALDH1A3) Primary screen (AID 2061315);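 also: plate controls were DMSO vehicle for no effect and reference inhibitor for full effect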

COC(=O)C[C@H]1[C@]2(C)C3=C(C)[C@H](c4ccoc4)C[C@H]3O[C@@H]2[C@H](O)C2[C@](C)(C(=O)OC)C=CC(=O)[C@@]21C (some centres not stated)
inactive: activation [1] 2.29% | Potency [2] | Potency [3]

CC(=O)O[C@@H]1[C@H](O[C@@H]2O[C@@H](CO)[C@H](O)[C@H]2O)[C@@H](O[C@@H]2O[C@@H](C)[C@H](O[C@@H]3OC[C@@H](O)[C@H](O)[C@H]3O)[C@@H](O)[C@H]2O)[C@H](OC(=O)[C@]23CCC(C)(C)C[C@H]2C2=CCC4[C@@]5(C)CC[C@H](O[C@@H]6O[C@H](C(=O)O)[C@@H](O)[C@H](O)[C@H]6O[C@@H]6O[C@H](CO)[C@H](O)[C@H](O)[C@H]6O)[C@@](C)(C=O)C5CC[C@@]4(C)[C@]2(C)C[C@H]3O)O[C@@H]1C (some centres not stated)
inactive: activation [1] 0.893% | activity change, negative = inhibition [2] -0.326% [at 11.2 µM] | activity change, negative = inhibition [3] -1.8% [at 11.2 µM]

CCNC(=O)[C@@H]1CCCN1C(=O)[C@H](CCCN=C(N)N)NC(=O)[C@H](CC(C)C)NC(=O)[C@@H](CC(C)C)NC(=O)[C@H](Cc1ccc(O)cc1)NC(=O)[C@H](CO)NC(=O)[C@H](Cc1c[nH]c2ccccc12)NC(=O)[C@H](Cc1cnc[nH]1)NC(=O)[C@@H]1CCC(=O)N1
inactive: activation [1] 7% | Potency [2] | Potency [3]

CC1OC(OC2C(OC3C(O[C@H]4CC[C@@]5(C)C(CC[C@]6(C)C5C(=O)CC5=C7CC(C)(C)CC(O)[C@]7(C)CC[C@]56C)C4(C)C)OC(C(=O)O)C(O)C3O)OCC(O)C2O)C(O)C(O)C1O (some centres not stated)
inactive: activation [1] -11.5% | Potency [2] | Potency [3]
